Results filed as inconclusive are left out. Activity calls are given as the source filed them. The calls were made as follows: active = hit-call score of the fitted dose curve at least 0.9, where 1 is the maximum; inconclusive = response in the unintended direction; inactive = score below 0.9.
Experiment: ACEA_ER_AUC_viability: ACEA Biosciences xCELLigence Real-Time Cell Analysis on Estrogen Receptor Agonism for Viability (AID 2283782);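 also: hit means loss of impedance signal meaning reduced cell growth or viability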
Summary of the method: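 Read-out: real-time electrical impedance (RT-CES) area under curve, loss of signal taken as reduced viability, normalized to DMSO baseline. T-47D cells, charcoal-stripped serum medium, compounds up to 100 uM final, continuous exposure, 80 h.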

| Compound | outcome | AC50 |
| --- | --- | --- |
| CC(C)CCOC(=O)CC(C)C | inactive | – |
| C=CCS(=O)(=O)O | inactive | – |
| C=C1CC/C=C(\C)CC[C@@H]2[C@@H]1CC2(C)C | inactive | – |
| O=C(O)c1ccc(C(=O)O)c(C(=O)O)c1 | inactive | – |
| C=CCOCC(O)CO (stereo unspecified) | inactive | – |
| O=S(=O)(O)c1cc(O)c(O)c(S(=O)(=O)O)c1 | inactive | – |
| CCCCCCCCCCCCCCCCCC(=O)OCCCCCCCCCCCCCC(C)C | – | 77 µM (active) |
| C=C1CC[C@H]2O[C@]2(C)CC[C@@H]2[C@@H]1CC2(C)C | inactive | – |
| NS(=O)(=O)c1cc(C(=O)O)c(NCc2ccco2)cc1Cl | inactive | – |
| CC(=O)OCC=C(C)CCC=C(C)CCC=C(C)C | inactive | – |
| O=[N+]([O-])c1cc(N(CCO)CCO)ccc1NCCO | inactive | – |
| CC(C)N1C(=O)c2ccccc2C1=O | inactive | – |
| CC(=O)CCC(=O)O | inactive | – |
| CC(C)CCCC(C)(C)O | inactive | – |
| CC(C)COC(=O)c1ccccc1 | inactive | – |
| NC(=O)c1cnccn1 | inactive | – |
| CCCCCCCCCCCCN1CCOCC1 | – | 80.3 µM (active) |
| CCOC(=O)COC(=O)c1ccccc1C(=O)OCC | inactive | – |

| Compound | outcome | AC50 |
| --- | --- | --- |
| c1ccc2c(c1)-c1ccc3ccc4cccc5cc-2c1c3c45 | inactive | – |
| CCCCOCC(C)OCC(C)O (stereo unspecified) | inactive | – |
| Nc1ccn([C@H]2CC[C@@H](CO)O2)c(=O)n1 | inactive | – |
| O=S(=O)(O)CCCN1CCOCC1 | – | 36.6 µM (active) |
| CCCCCCCCCCCCCC(=O)OCC | – | 50 µM (active) |
| COc1ccc(C(C)=O)cc1 | inactive | – |
| O=C(O)c1cc2ccccc2cc1O | inactive | – |
| C[C@H](CCC(=O)O)[C@H]1CC[C@H]2[C@@H]3CC[C@@H]4C[C@H](O)CC[C@]4(C)[C@H]3CC[C@]12C | – | 85.2 µM (active) |
| CCCCCCCCCC(=O)OCC | inactive | – |
| CC(=O)CC(C)(C)C1CCCCC1 | inactive | – |
| CN(C)C | inactive | – |
| Cc1ccccc1S | inactive | – |
| CCOC(=O)C(=O)OCC | inactive | – |
| CCC(C)(C)c1cc(O)c(C(C)(C)CC)cc1O | – | 72.7 µM (active) |
| C=CC(=O)OCC(CO)(COC(=O)C=C)COC(=O)C=C | – | 2.64 µM (active) |
| O=C(O)c1ccco1 | – | 50 µM (active) |
| CN(C)CCCNCCCN(C)C | – | 50 µM (active) |
| CCCOC(=O)CC | inactive | – |

— PubChem BioAssay (EPA / NIEHS)
